For test [1], the target named is Cellular tumor antigen p53 (Homo sapiens) (UniProt P04637). The test can be described thus: Primary qHTS for small molecule compounds that upregulate eGFP-tagged delta133p53alpha (in N-terminal) cells. (AID 2060322). Also: nearly all actives have a fitted effect of over 75% in size. Also: potency is read from the fitted curve at half-maximal effect.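 As to activation: series mostly up to about 56 µM; 0% = DMSO vehicle and 100% = reference activator.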 The settings on record: NCI-H358 eGFP-delta133p53alpha fluorescence, 24 h; activation: hits give high values. In outline:
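NCI-H358 cells pre-induced 24 h with 10 ng/ml doxycycline to express N-terminal eGFP-delta133p53alpha, then dosed 24 h at 37C without doxycycline; fixed, Hoechst-stained, GFP intensity by laser scanning cytometry, normalized to DMSO (0%) and 57.5 uM 5-azacytidine (100%).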
In general terms: In qHTS, concentration-response curves come from the screen itself.

The target in test [2] is Aldehyde dehydrogenase, mitochondrial (Homo sapiens) (UniProt P05091). The test can be described thus: qHTS for Inhibitors of the Aldehyde Dehydrogenase Family (ALDH2) Primary screen (AID 2061308).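 Also: plate controls were vehicle for no effect and reference inhibitor for full effect; nearly all actives have a fitted effect of over 55% in size.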
For test [3], the target named is Retinaldehyde dehydrogenase 3 (Homo sapiens) (UniProt P47895). The test can be described thus: qHTS for Inhibitors of the Aldehyde Dehydrogenase Family (ALDH1A3) Validation screen (AID 2061312). Also: % is scaled to controls: 0 for no effect and ±100 for the full control effect; nearly all actives have a fitted effect of over 45% in size.
For test [4] the target is unchanged. Put plainly: qHTS for Inhibitors of the Aldehyde Dehydrogenase Family (ALDH1A3) Primary screen (AID 2061315).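 Also: plate controls were DMSO vehicle for no effect and reference inhibitor for full effect.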
Test [5] can be described thus: BET inhibitor-based combinations targeting novel dependencies in MECOM-rearranged (r) AML: MV-4-11 cell line (AID 2202233). Also: nearly all actives have a fitted effect of over 45% in size. Also: potency is read from the fitted curve at half-maximal effect. In outline: (§1)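 Activity is given as area under the curve and as Z-AUC, mean-centred within each cell line. It comes from 11-point dose curves normalized to DMSO and empty wells. CellTiter-Glo luminescence was read after 48 hr drug exposure of 500 cells/well.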

A short description of test [6]: BET inhibitor-based combinations targeting novel dependencies in MECOM-rearranged (r) AML: HNT-34 cell line (AID 2202234). Also: nearly all actives have a fitted effect of over 35% in size. Also: potency is read from the fitted curve at half-maximal effect. In a few lines:
as §1

Test [7] can be described thus: BET inhibitor-based combinations targeting novel dependencies in MECOM-rearranged (r) AML: UCSD-AML1 cell line (AID 2202235). Also: nearly all actives have a fitted effect of over 40% in size. Also: potency is read from the fitted curve at half-maximal effect. In a few lines: as §1
Test [8] is described as follows: BET inhibitor-based combinations targeting novel dependencies in MECOM-rearranged (r) AML: AML-191 cell line (AID 2202236; also: nearly all actives have a fitted effect of over 35% in size; also: potency is read from the fitted curve at half-maximal effect). In a few lines:
(§2)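 Cells were plated at 500 per well and exposed to an 11-point dose series of each drug for 48 hr. Viability was measured by CellTiter-Glo luminescence, normalized to DMSO and empty-well controls, and summarized as AUC and per-cell-line Z-AUC.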

The nature of test [9]: BET inhibitor-based combinations targeting novel dependencies in MECOM-rearranged (r) AML: SET-2 cell line (AID 2202231). Also: nearly all actives have a fitted effect of over 35% in size. Also: potency is read from the fitted curve at half-maximal effect.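 As to viability: plate controls were DMSO treated cells for no effect and wells without cells for full effect.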 Conditions: SET-2 AML cells viability, CellTiter-Glo luminescence, 48 h; viability: hits give low values, concentration not given here. In outline: as §2
Background: In ATP-based viability assays light output follows the ATP content of the culture.

Test [10] can be described thus: BET inhibitor-based combinations targeting novel dependencies in MECOM-rearranged (r) AML: OCI-AML3 cell line (AID 2202232). Also: nearly all actives have a fitted effect of over 35% in size. Also: potency is read from the fitted curve at half-maximal effect. The settings on record: Potency: OCI-AML3 viability. In outline: as §2
The nature of test [11]: qHTS for Inhibitors of the Aldehyde Dehydrogenase Family (ALDH1A2, ALDH1A3, ALDH2, ALDH3A1) (AID 2061307). Also: test system not described further here; potency is read from the fitted curve at half-maximal effect; nearly all actives have a fitted effect of over 50% in size.
Test [12] concerns the target Retinaldehyde dehydrogenase 3 (Homo sapiens) (UniProt P47895). The test can be described thus: qHTS for Inhibitors of the Aldehyde Dehydrogenase Family (ALDH1A3) Confirmatory screens (AID 2061311). Also: potency is read from the fitted curve at half-maximal effect; nearly all actives have a fitted effect of over 60% in size.
Test [13] concerns the target Retinal dehydrogenase 2 (Homo sapiens) (UniProt O94788). Put plainly: qHTS for Inhibitors of the Aldehyde Dehydrogenase Family (ALDH1A2) Confirmation screens (AID 2061314). Also: potency is read from the fitted curve at half-maximal effect; nearly all actives have a fitted effect of over 65% in size.
Test [14] addresses Aldehyde dehydrogenase 1A1 (Homo sapiens) (UniProt P00352). Put plainly: qHTS for Inhibitors of the Aldehyde Dehydrogenase Family (ALDH1A1) Confirmatory screens (AID 2061316). Also: potency is read from the fitted curve at half-maximal effect; nearly all actives have a fitted effect of over 65% in size.
In test [15] the target is Aldehyde dehydrogenase, mitochondrial (Homo sapiens) (UniProt P05091). Put plainly: qHTS for Inhibitors of the Aldehyde Dehydrogenase Family (ALDH2) Validation screens (AID 2061302; active = well fitted inhibition curve with a large enough effect; title and protocol of this record describe different tests;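 also: plate controls were DMSO vehicle for no effect and maximal DPI positive control response for full effect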).
A short description of test [16]: BET inhibitor-based combinations targeting novel dependencies in MECOM-rearranged (r) AML: AML-194 cell line (AID 2202237; also: nearly all actives have a fitted effect of over 40% in size; also: potency is read from the fitted curve at half-maximal effect). In outline: as §2

“And” between values parts separate entries of the source, which are not always exact repeats. Identical values can stand only once. Results filed as inconclusive are left out. Some structures have more than one record in an assay (separate samples or runs), and their calls can disagree. Unmarked numbers belong to inactive results. The source made the active and inactive calls. Unless noted, calls follow the shape of the dose curve; as a rule, active = well fitted curve in the direction sought with a large enough effect; inconclusive = small, poorly fitted or top-dose-only effect, or another doubt; inactive = no such curve, though single readings can be large; an effect the other way counts as inactive or inconclusive.

We go through 16 molecules from PubChem BioAssay (NCATS).

One may read the viability as a read-out of living cells in per cent, often relative to untreated cells.

Chain of Cellular tumor antigen p53 (Homo sapiens) (P04637 whole entry, looked up): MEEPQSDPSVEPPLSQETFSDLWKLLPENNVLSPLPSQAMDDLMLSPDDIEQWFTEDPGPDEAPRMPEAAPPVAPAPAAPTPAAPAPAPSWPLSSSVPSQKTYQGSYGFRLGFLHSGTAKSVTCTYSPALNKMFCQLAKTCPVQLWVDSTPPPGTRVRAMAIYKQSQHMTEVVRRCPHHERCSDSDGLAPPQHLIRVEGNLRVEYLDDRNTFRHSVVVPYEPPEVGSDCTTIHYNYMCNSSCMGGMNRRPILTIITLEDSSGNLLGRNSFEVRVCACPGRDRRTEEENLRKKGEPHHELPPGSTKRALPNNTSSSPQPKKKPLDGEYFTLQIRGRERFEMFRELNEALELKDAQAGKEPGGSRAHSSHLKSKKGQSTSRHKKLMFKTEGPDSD

Regarding `CN(C[C@@H]1COCCO1)S(=O)(=O)Nc1ccc2ccc3ncc(-c4cnn(C)c4)cc3c(=O)c2c1`, the Potency in test [1] was 8.63 µM (active); in [5], 0.417 µM (active); in test [6], 3.32 µM (active); in test [7] it was 5.9 µM (active); in test [8], 6.61 µM (active). Moreover, the activation in test [1] is -1.43%. Besides, the Potency result in [2], in [3] and in test [4] was “inactive” in each case.

Turning to `O=C(Nc1cc(C(F)(F)F)cc(C(F)(F)F)c1)c1cc(Cl)ccc1O`, the Potency is 3.01 µM (active) in test [1]; 2.35 µM (active) in test [9]; 2.09 µM (active) in test [10]; 2.35 µM (active) in test [6]; 1.66 µM (active) in test [7]. In addition, the activation in test [1] is 2.31%. Also, the Potency entry in [2] and in test [4] was “inactive” each time.

On to `Cc1coc2c1C(=O)C(=O)c1c-2ccc2c(C)cccc12`, for which the Potency in test [1] was 13.5 µM (active); in test [11], 4.49 µM (active); in [12], 12.7 µM (active); in test [13] it was 11.3 µM (active); in [14] it was 3.57 µM (active). Besides, in [1], the activation is 9.22%.

Consider `Cc1cn(-c2cc(NC(=O)c3ccc(C)c(Nc4nccc(-c5cccnc5)n4)c3)cc(C(F)(F)F)c2)cn1`, for which the Potency is 30.1 µM (active) in test [1], 1.18 µM (active) in [10], 1.86 µM (active) in test [5] and 0.0295 µM (active) in [6]. In addition, the activation in [1] is 12.7%. Also, the Potency result in test [2] and in test [4] was “inactive” in each case.

`Cc1cc(C)c(CNC(=O)c2cc(-c3ccc(CN4CCOCC4)cc3)cc3c2cnn3C2CCCC2)c(=O)[nH]1`: the Potency was 4.31 µM (active) in test [1] and 29.5 µM (active) in test [5]. In addition, the activation in [1] is 7.64%. Also, the Potency entry in test [2] and in [4] was “inactive” throughout.

As for `CN(C)c1ccc(/C=C2\C(=O)Nc3ccccc32)cc1`, in test [1], the Potency was 43.2 µM (active) and the activation is -19.4%. Also, the Potency entry in test [15] was “inactive”. Also, the Potency result in test [3] was “inactive”.

Regarding `CS(=O)(=O)c1cccc(CNc2nc(Nc3ccc4c(c3)CCC(=O)N4)ncc2C(F)(F)F)c1`, the Potency in [1] was 21.3 µM (active); in test [9], 16.6 µM (active); in test [10], 20.9 µM (active); in [5], 0.209 µM (active); in [6], 9.34 µM (active); in test [7] it was 10.5 µM (active). The Potency in test [8] was 9.34 µM (active). Further, the activation in test [1] is -20.3% and 55.5%. For the same molecule, the Potency entry in test [15], in [2], in test [3] and in test [4] was “inactive” throughout.

On to `CC1(O)CC(c2nc(-c3ccc4ccc(-c5ccccc5)nc4c3)c3c(N)nccn23)C1` (configuration not stated), for which, in [1], the Potency was 24.3 µM (active). Further, in test [1], the activation was 34.8%. Further, the Potency entry in [2], in [4], in test [10], in [5], in [8] and in test [16] was “inactive” each time. In [9], the viability is 83.7%.

Take `COc1cc2nc(N3CCCN(C)CC3)nc(NC3CCN(Cc4ccccc4)CC3)c2cc1OC`: the Potency in [1] was 30.6 µM (active); in test [9], 18.6 µM (active); in [10] it was 8.33 µM (active); in test [5], 6.61 µM (active); in test [6] it was 7.42 µM (active); in test [7], 6.61 µM (active). The Potency in test [8] was 14.8 µM (active); in test [16] it was 10.5 µM (active). Also, the activation in test [1] was -2.51%. In test [15], the Potency entry was “inactive”.

Consider `COCCOc1nc(-c2ccc(Cl)c(Cl)c2)n(-c2ccc(NC(=O)CCl)cc2)n1`, for which the Potency was 15.1 µM (active) in test [1]; 1.86 µM (active) in test [9]; 2.09 µM (active) in test [10]; 0.662 µM (active) in [6]; 1.32 µM (active) in [7]; 1.05 µM (active) in test [8]. In addition, the Potency in [16] is 0.934 µM (active). Further, the activation in test [1] is 36.6%. The Potency result in test [2] and in test [3] was “inactive” throughout.

In the case of `CN1c2ccccc2C(=O)N2CCc3c([nH]c4ccccc34)C21` (configuration not stated), the Potency in test [1] was 2.69 µM (active); in [9], 5.25 µM (active); in test [10], 2.95 µM (active); in [6], 1.86 µM (active); in test [7] it was 1.66 µM (active); in test [8], 1.32 µM (active). Besides, the Potency in test [16] was 1.32 µM (active). For the same molecule, the activation in test [1] is -3.8%. Moreover, the Potency entry in test [2] and in test [4] was “inactive” throughout.

On to `CN1C[C@H](C(=O)N[C@]2(C)O[C@@]3(O)[C@@H]4CCCN4C(=O)[C@H](Cc4ccccc4)N3C2=O)C[C@@H]2c3cccc4[nH]cc(c34)C[C@H]21`, for which, in [1], the Potency is 24.6 µM (active) and the activation was 7.67%. For the same molecule, the Potency result in test [15] is “inactive”.

On to `CNC(=O)CN1CCC(Oc2cc3c(Nc4cccc(Cl)c4F)ncnc3cc2OC)CC1`, for which the Potency in test [1] was 13.7 µM (active); in test [6], 16.6 µM (active); in test [7] it was 20.9 µM (active). In addition, the activation in [1] is 14.3%. Also, the Potency result in [2], in [4] and in test [8] was “inactive” each time. Further, the viability in test [9] was 107%.

`NS(=O)(=O)NCCNc1nonc1C(=Nc1ccc(F)c(Br)c1)NO`: the Potency in test [1] was 2.16 µM (active). The activation in [1] is -6.33% and -3%. The Potency entry in test [2], in test [4], in test [10], in [5], in test [6] and in [7] was “inactive” in each case. Besides, the Potency result in test [8] and in test [16] was “inactive” in each case. The viability in test [9] is 106%.

Turning to `Cc1cc(Nc2ncc(Cl)c(Nc3ccccc3S(=O)(=O)C(C)C)n2)c(OC(C)C)cc1C1CCNCC1`, the Potency in test [1] is 7.57 µM (active); in test [10], 9.34 µM (active); in test [5] it was 4.68 µM (active); in test [6], 6.61 µM (active); in test [7], 10.5 µM (active); in test [8], 16.6 µM (active). Further, the Potency in test [16] was 9.34 µM (active). The activation in test [1] was 21.6%. For the same molecule, the Potency result in test [2] and in test [4] was “inactive” throughout.

Consider `Oc1ccc(-c2nc(-c3ccc(F)cc3)c(-c3ccncc3)[nH]2)cc1`, for which the Potency was 38.5 µM (active) in test [1] and 18.6 µM (active) in test [5]. The activation in [1] was 9.98% and -12.3%. Also, the Potency result in [15] and in test [3] was “inactive” each time.
